Activity calls are given as the source filed them.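 The calls were made as follows: active = valid curve fit with half-effect dose at most 10 µM and total binding change across doses of 30 points or more; inactive = the rest.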

The results in this text go back to PubChem BioAssay AID588477 (NMMLSC, 2011).

In this assay the test system is Rac wt. Nature of the assay: inhibitors of Bodipy-GTP binding across eight GTPases, SAR follow-up, selectivity assay for Cdc42 probe extension project, biochemical, round 1 SAR, Mg buffer, multiplex flow cytometry (AID 588477). Particulars: GST-GTPase beads; series mostly up to 100 µM.
Take `NS(=O)(=O)c1ccc(N2N=C(c3ccccc3)CC2c2ccccc2)cc1` (stereo not drawn): the result was inactive.

With `COc1ccc(C2CC(c3ccccc3)=NN2c2ccc(S(N)(=O)=O)cc2)cc1` (stereo not drawn), the molecule was classed as inactive.

With `O=C(C#Cc1ccccc1)c1cccc([N+](=O)[O-])c1`, the molecule was called inactive.
